Experimental data: PubChem BioAssay (Tox21)
Inconclusive results are not listed. Activity calls are given as the source filed them. Unless noted, calls follow the shape of the dose curve; as a rule, active = well fitted curve in the direction sought with a large enough effect in the repeat runs; inconclusive = weak or mixed curves; inactive = no such curve, though single readings can be large; an effect the other way counts as inactive or inconclusive. Positions of bridges follow the written chain, without caps; N, C: chain ends. Non-standard residues stand in square brackets, D forms with d. Residues, ends and D or L forms follow the SMILES beside them. ξ: configuration not given here. *: point of attachment. d(aThr) = C[C@@H](O)[C@@H](N)C(=O)O; ξThr(3R) = C[C@@H](O)C(N)C(=O)O; X3 = CC[C@@H](C)CCCCC(=O)*; dDab = NCC[C@@H](N)C(=O)O

Assays:
[1] = qHTS assay to identify small molecule antagonists of the glucocorticoid receptor (GR) signaling pathway - cell viability counter screen (AID 720693); also: nearly all actives have a fitted effect of over 55% in size
[2] = qHTS assay for identifying genotoxic compounds that show differential cytotoxicity against isogenic chicken DT40 cell lines with known DNA damage response pathways - wild type cell line (AID 743012); also: nearly all actives have a fitted effect of over 60% in size; also: potency is read from the fitted curve at half-maximal effect
How it was run: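 Viability of DNA repair-proficient chicken DT40 cells was assessed by CellTiter-Glo luminescence following 40 h compound exposure at 37 C/5% CO2.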

[3] = qHTS assay for identifying genotoxic compounds that show differential cytotoxicity against isogenic chicken DT40 cell lines with known DNA damage response pathways - Rad54/Ku70 mutant cell line (AID 743015); also: nearly all actives have a fitted effect of over 60% in size; also: potency is read from the fitted curve at half-maximal effect
[4] = qHTS assay to identify small molecule antagonists of the androgen receptor (AR) signaling pathway - cell viability counter screen (AID 743033; also: nearly all actives have a fitted effect of over 45% in size)
[5] = qHTS assay to identify small molecule antagonists of the androgen receptor (AR) signaling pathway using the MDA cell line - cell viability counter screen (AID 743041; also: nearly all actives have a fitted effect of over 45% in size)
How it was run: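 Using the breast carcinoma line MDA-kb2 AR-luc, test chemicals were co-incubated with R1881 for 16 h; CellTiter-Fluor reagent, added at 15.5 h, provided a fluorescence measure of live cells.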

[6] = target: Androgen receptor (Homo sapiens) (UniProt P10275); experiment: qHTS assay to identify small molecule agonists of the androgen receptor (AR) signaling pathway (AID 743036; active = well fitted activation curve with a large enough effect in the signal ratio in the repeat runs, with a control signal flat, not every such curve was filed as active; the % refers to the signal ratio)
How it was run: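 Beta-lactamase under UAS control, stably integrated in HEK293 GripTite cells, reports receptor activation. After 16 h compound treatment, cells received FRET substrate for 2 h at room temperature before fluorescence reading.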

[7] = target: Androgen receptor (Homo sapiens) (UniProt P10275); experiment: qHTS assay to identify small molecule agonists of the androgen receptor (AR) signaling pathway using the MDA cell line (AID 743040; also: nearly all actives have a fitted effect of over 20% in size)
How it was run: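 Stable MMTV-luciferase reporter in MDA-kb2 cells; note the promoter carries GR as well as AR response elements. 16 h compound treatment, 37C, 0% CO2; ONE-Glo luminescence endpoint.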

[8] = target: Androgen receptor (Homo sapiens) (UniProt P10275); experiment: qHTS assay to identify small molecule antagonists of the androgen receptor (AR) signaling pathway using the MDA cell line (AID 743042; also: nearly all actives have a fitted effect of over 55% in size)
How it was run: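 Antagonist mode: compounds plus R1881 agonist added to MDA-kb2 AR-luc cells, incubated 16 h at 37C. Luciferase reporter luminescence quantified, with multiplexed CellTiter-Fluor readout for cell viability.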

[9] = target: Androgen receptor (Homo sapiens) (UniProt P10275); experiment: qHTS assay to identify small molecule antagonists of the androgen receptor (AR) signaling pathway (AID 743035; active = well fitted inhibition curve with a large enough effect in the signal ratio in the repeat runs, not every such curve was filed as active; the % refers to the signal ratio)
How it was run: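 Reporter HEK293 cells were exposed to compounds and R1881 overnight (16 h, 37C); beta-lactamase activity was then quantified by FRET fluorescence.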

Measured: Potency

Androgen receptor (Homo sapiens), sequence (P10275 whole entry, looked up): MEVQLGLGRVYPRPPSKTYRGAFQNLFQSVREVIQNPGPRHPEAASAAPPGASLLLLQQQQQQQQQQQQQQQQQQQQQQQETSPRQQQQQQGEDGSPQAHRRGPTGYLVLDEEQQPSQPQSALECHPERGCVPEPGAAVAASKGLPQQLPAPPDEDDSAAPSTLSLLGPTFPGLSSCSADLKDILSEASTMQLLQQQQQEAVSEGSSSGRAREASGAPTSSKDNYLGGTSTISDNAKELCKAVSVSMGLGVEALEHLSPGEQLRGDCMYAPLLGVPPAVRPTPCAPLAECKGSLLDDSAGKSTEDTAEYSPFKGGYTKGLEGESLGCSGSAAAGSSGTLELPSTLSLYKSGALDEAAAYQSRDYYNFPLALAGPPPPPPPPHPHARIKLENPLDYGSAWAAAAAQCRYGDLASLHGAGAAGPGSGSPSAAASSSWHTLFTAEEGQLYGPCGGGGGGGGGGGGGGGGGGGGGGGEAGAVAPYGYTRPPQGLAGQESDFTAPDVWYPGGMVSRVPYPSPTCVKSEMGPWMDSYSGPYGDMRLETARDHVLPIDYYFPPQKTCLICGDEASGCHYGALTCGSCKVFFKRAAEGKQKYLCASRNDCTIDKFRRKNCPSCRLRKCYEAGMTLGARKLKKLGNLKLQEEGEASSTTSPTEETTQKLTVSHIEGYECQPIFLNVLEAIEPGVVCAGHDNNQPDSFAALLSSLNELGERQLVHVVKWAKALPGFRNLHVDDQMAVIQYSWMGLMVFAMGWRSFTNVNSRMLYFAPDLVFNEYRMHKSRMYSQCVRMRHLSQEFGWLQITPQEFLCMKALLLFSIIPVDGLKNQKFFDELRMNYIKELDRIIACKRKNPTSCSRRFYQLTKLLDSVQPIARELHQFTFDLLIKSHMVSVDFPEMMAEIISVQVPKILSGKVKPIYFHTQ

C[C@]12CCC(=O)C=C1CC[C@@H]1[C@@H]2[C@@H](O)C[C@@]2(C)[C@H]1CC[C@]2(O)C(=O)COP(=O)(O)O
inactive: [1] | [2] | [3] | [4] | [5]

CN(C)C=Nc1c(I)cc(I)c(CCC(=O)O)c1I
inactive: [1] | [2] | [3] | [4] | [5]

CCCCCCCCCCCCCCCC(=O)OC[C@@H](O)[C@H]1OC[C@H](O)[C@H]1O
inactive: [1] | [2] | [3] | [4] | [5]

CC(=O)N[C@@H](C=O)[C@@H](O)[C@H](O)[C@H](O)CO
inactive: [1] | [2] | [3] | [5]

CN(C)CCOc1ccccc1Cc1ccccc1 (tested in a mixture with another compound)
active: [2] 26.6 µM
inactive: [1] | [4] | [5]

CC1=C(C(=O)OCCN(Cc2ccccc2)c2ccccc2)C(c2cccc([N+](=O)[O-])c2)C(P2(=O)OCC(C)(C)CO2)=C(C)N1 (stereo unspecified)
inactive: [1] | [4] | [5]
active: [2] 29.8 µM | [3] 26.6 µM

CCCCC(=O)N(Cc1ccc(-c2ccccc2-c2nn[nH]n2)cc1)[C@@H](C(=O)O)C(C)C
inactive: [1] | [2] | [3] | [4] | [5]

O=C(NCCNCC(O)COc1ccc(O)cc1)N1CCOCC1 (stereo unspecified)
inactive: [1] | [2] | [3] | [5]

CC[C@@H](C)CCCCC(=O)N[C@H](CCN)C(=O)N[C@@H](C(=O)N[C@H](CCN)C(=O)N[C@@H]1CCNC(=O)C([C@@H](C)O)NC(=O)[C@@H](CCN)NC(=O)[C@@H](CCN)NC(=O)[C@@H](CC(C)C)NC(=O)[C@@H](Cc2ccccc2)NC(=O)[C@@H](CCN)NC1=O)[C@@H](C)O (stereo partly drawn) (X3-[dDab][d(aThr)][dDab][dDab][dDab][dF][dL][dDab][dDab][ξThr(3R)]; lactam 4-C)
inactive: [1] | [2] | [3] | [4] | [5]

CN(CC(=O)N1CCOCC1)Cc1c(Cl)cccc1NC(=O)c1ccccc1
inactive: [1] | [4]
active: [2] 23.7 µM

O=C(O)CO.[NH2-].[NH2-].[Pt+2]
inactive: [1] | [2] | [3] | [4] | [5]

COc1ccc(CCNCC(O)COc2cccc(C)c2)cc1OC (stereo unspecified)
active: [2] 26.6 µM
inactive: [1] | [4] | [6] | [7] | [5] | [8]

CC(=O)O[C@H]1CC[C@@]2(C)C(=CC[C@@H]3[C@@H]2CC[C@]2(C)C(c4cccnc4)=CC[C@@H]32)C1
active: [2] 5.31 µM
inactive: [1] | [4] | [9] | [6] | [7] | [5] | [8]

CCOC(=O)C1=C[C@@H](OC(CC)CC)[C@H](NC(C)=O)[C@@H](N)C1
inactive: [1] | [2] | [3] | [4] | [5]

Cc1c(O)cc2c(c1C)O[C@](C)(CCC[C@H](C)CCC[C@H](C)CCCC(C)C)CC2
inactive: [1] | [2] | [3] | [5]

CCC(c1ccccc1)c1noc(CCN(CC)CC)n1 (stereo unspecified)
active: [2] 23.7 µM
inactive: [1] | [4] | [9] | [5] | [8]

CCCCC(=O)O[C@H]1CC[C@H]2[C@@H]3CCc4cc(O)ccc4[C@H]3CC[C@]12C
inactive: [1] | [4] | [5]
active: [2] 18.8 µM | [3] 16.8 µM

CO[C@H]1C[C@H](O[C@H]2[C@H](C)[C@@H](O[C@@H]3O[C@H](C)C[C@H](N(C)C)[C@H]3OC(C)=O)[C@@H](C)C[C@]3(CO3)C(=O)[C@H](C)[C@@H](OC(C)=O)[C@@H](C)[C@@H](C)OC(=O)[C@@H]2C)O[C@@H](C)[C@@H]1OC(C)=O
inactive: [1] | [2] | [3] | [9] | [6] | [7] | [5] | [8]

Nc1nc2c(c(=O)[nH]1)N(C=O)C(CNc1ccc(C(=O)N[C@@H](CCC(=O)O)C(=O)O)cc1)CN2 (stereo partly specified)
inactive: [1] | [2] | [4] | [9] | [7] | [5] | [8]

CO[C@@H]1[C@@H](O[C@@H]2O[C@H](C)[C@@H](O[C@H]3C[C@@](C)(O)[C@@H](O)[C@H](C)O3)[C@H](N(C)C)[C@H]2O)[C@@H](CC=O)C[C@@H](C)[C@@H](O[C@@H]2CC[C@H](N(C)C)[C@@H](C)O2)/C=C/C=C/C[C@@H](C)OC(=O)C[C@H]1O
inactive: [1] | [2] | [4] | [5]

CC(C)=CCC/C(C)=C/C=C/C(C)=C/C=C/C(C)=C/C=C/C=C(C)/C=C/C=C(C)/C=C/C=C(\C)CCC=C(C)C
inactive: [1] | [4] | [7] | [5] | [8]
active: [2] 29.8 µM

COc1cc(NCCCC(C)N)c2ncccc2c1 (stereo unspecified)
active: [2] 29.8 µM | [3] 21.1 µM
inactive: [1] | [7] | [5] | [8]

Cc1nc(NS(=O)(=O)c2ccc(N)cc2)nc(C)c1Br
inactive: [1] | [2] | [3] | [4] | [5]

CN[C@@H]1[C@H](O[C@H]2[C@H](O[C@H]3[C@H](O)[C@@H](O)[C@H](N=C(N)N)[C@@H](O)[C@@H]3N=C(N)N)O[C@@H](C)[C@]2(O)C=O)O[C@@H](CO)[C@H](O)[C@H]1O
inactive: [1] | [2] | [3] | [4] | [5]
